According to PubChem BioAssay AID1347414 (National Center for Advancing Translational Sciences (NCATS), 2020):
Inconclusive results are not listed. Activity calls are given as the source filed them. Calls come from the whole dose curve; as a rule, active = well fitted inhibition curve with a large enough effect; inconclusive = small, poorly fitted or top-dose-only effect; inactive = no such curve, though single readings can be large or run the other way.

test: qHTS to identify inhibitors of the type 1 interferon - major histocompatibility complex class I in skeletal muscle: Secondary screen by immunofluorescence; details: C25cl48 myoblasts, IFN-b induced HLA-ABC immunofluorescence, 24 h; series mostly up to 49.8 µM; note: nearly all actives have a fitted effect of over 70% in size
In short: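 HLA-ABC immunofluorescence, with nuclear and cell-body stains, was quantified by laser scanning cytometry. Read-out followed 24 h of IFN-beta (4.0 ng/ml) stimulation of C25cl48 human myoblasts with compounds titrated 1:3 over 11 points from 50 uM, with ruxolitinib as inhibitor control.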
Potency is the fitted concentration of half-maximal effect.

Q: Which Potency does the source give for `CCN1CCN(Cc2ccc(NC(=O)Nc3ccc(Oc4cc(NC)ncn4)cc3)cc2C(F)(F)F)CC1` here?
A: Its Potency is 1620 nM (active).

Q: For `CCCCC(=O)OCC(=O)[C@H]1[C@H](C)C[C@H]2[C@@H]3C[C@H](F)C4=CC(=O)C=C[C@]4(C)[C@@]3(F)[C@@H](O)C[C@@]21C`, which Potency is on record?
A: The Potency was “inactive”.

Q: With `CC1=C(CO)C(=O)O[C@@H]([C@@H](C)[C@H]2CC[C@H]3[C@@H]4C[C@H]5O[C@]56[C@@H](O)C=CC(=O)[C@]6(C)[C@H]4CC[C@]23C)C1` as the compound, how does the Potency read?
A: Its Potency is 726 nM (active).

Q: Which Potency does the source give for `CCc1cc(C(N)=O)ccc1-n1nc(C(C)C)c2c(-n3cnc(-c4cnn(C)c4)c3)ccnc21` here?
A: Its Potency is 258 nM (active).

Q: Which Potency does the source give for `COC(=O)Nc1nc2ccc(C(=O)c3ccc(F)cc3)cc2[nH]1` here?
A: Its Potency is “inactive”.

Q: Which Potency does the source give for `CC(C)C[C@H](NC(=O)[C@H](CCc1ccccc1)NC(=O)CN1CCOCC1)C(=O)N[C@@H](Cc1ccccc1)C(=O)N[C@@H](CC(C)C)C(=O)[C@@]1(C)CO1` here?
A: The Potency was 64.7 nM (active).

Q: With `C=CC(=O)N1CCc2ccc(-n3c(=O)ccc4cnc5ccc(-c6cnn(C)c6)cc5c43)cc21` as the compound, how does the Potency read?
A: The Potency was 2890 nM (active).

Q: Which Potency does the source give for `Cn1cc(-c2ccc(-c3cncc(Cl)c3N3CCC4(CCNC4=O)CC3)cc2)cn1` here?
A: Its Potency is “inactive”.

Q: With `Cc1oncc1C(=O)Nc1ccc(C(F)(F)F)cc1` as the compound, how does the Potency read?
A: The Potency was “inactive”.

Q: With `COc1cccc2c1C(=O)c1c(O)c3c(c(O)c1C2=O)C[C@@](O)(/C(CO)=N/NC(=O)CCCCCN1C(=O)C=CC1=O)C[C@@H]3O[C@H]1C[C@H](N)[C@H](O)[C@H](C)O1` as the compound, how does the Potency read?
A: The Potency was 1020 nM (active).

Q: Which Potency does the source give for `C=CC(=O)N1CC/C(=C\c2ccc(F)c([N+](=O)[O-])c2)C(=O)/C(=C/c2ccc(F)c([N+](=O)[O-])c2)C1` here?
A: Its Potency is 182 nM (active).

Q: Which Potency does the source give for `Cc1[nH]nc2ccc(-c3cncc(OC[C@@H](N)Cc4ccccc4)c3)cc12` here?
A: The Potency was 726 nM (active).

Q: For `NC(=O)Nc1sc(-c2ccc(F)cc2)cc1C(N)=O`, which Potency is on record?
A: Its Potency is 1450 nM (active).

Q: Which Potency does the source give for `COC(=O)C[C@](O)(CCCC(C)(C)O)C(=O)O[C@@H]1C(OC)=C[C@]23CCCN2CCc2cc4c(cc2[C@H]13)OCO4` here?
A: Its Potency is 28.9 nM (active).

Q: For `CNC(=O)c1ccc(Nc2ncc(C(F)(F)F)c(NCc3nccnc3N(C)S(C)(=O)=O)n2)cc1`, which Potency is on record?
A: Its Potency is 6470 nM (active).

Q: For `CO[C@H]1C(=O)[C@]2(C)[C@@H](OC)C[C@H]3OC[C@@]3(OC(C)=O)[C@H]2[C@H](OC(=O)c2ccccc2)[C@]2(O)C[C@H](OC(=O)[C@H](O)[C@@H](NC(=O)OC(C)(C)C)c3ccccc3)C(C)=C1C2(C)C`, which Potency is on record?
A: The Potency was “inactive”.

Q: For `COc1ccc(F)c(F)c1C(=O)c1cnc(NC2CCN(S(C)(=O)=O)CC2)nc1N`, which Potency is on record?
A: Its Potency is 914 nM (active).

Q: For `CS[C@H]1SC[C@@H]2C(=O)N(C)[C@H](C(C)C)C(=O)OC[C@H](NC(=O)c3cnc4ccccc4n3)C(=O)N[C@H](C)C(=O)N(C)[C@H]1C(=O)N(C)[C@H](C(C)C)C(=O)OC[C@H](NC(=O)c1cnc3ccccc3n1)C(=O)N[C@H](C)C(=O)N2C`, which Potency is on record?
A: Its Potency is 4.1 nM (active).

Q: For `C[C@@]12O[C@@H](C[C@]1(O)CO)n1c3ccccc3c3c4c(c5c6ccccc6n2c5c31)CNC4=O`, which Potency is on record?
A: The Potency was 647 nM (active).

Q: Which Potency does the source give for `Cc1cc(O)c(-c2ccc([C@@H](C)CN)cc2)c2c1[nH]c(=O)c1sccc12` here?
A: Its Potency is 18.2 nM (active).

Q: With `CC(C)c1c2cc(-c3ccnc(NC4CCC(NC5CCOCC5)CC4)n3)ccc2nn1C` (stereo unspecified) as the compound, how does the Potency read?
A: Its Potency is 145 nM (active).

Q: Which Potency does the source give for `COCCN1CCN(Cc2ccc(-c3n[nH]c4c3C(=O)c3c(NC(=O)NN5CCOCC5)cccc3-4)cc2)CC1` here?
A: The Potency was 51.4 nM (active).

Q: With `CN1CC[C@H](c2c(O)cc(O)c3c(=O)cc(-c4ccccc4Cl)oc23)[C@H](O)C1` as the compound, how does the Potency read?
A: The Potency was 102 nM (active).

Q: Which Potency does the source give for `CCCCc1nc2cc(/C=C/C(=O)NO)ccc2n1CCN(CC)CC` here?
A: The Potency was 364 nM (active).

Q: With `CC(=O)[C@]1(O)Cc2c(O)c3c(c(O)c2[C@@H](O[C@H]2C[C@H](N)[C@H](O)[C@H](C)O2)C1)C(=O)c1ccccc1C3=O` as the compound, how does the Potency read?
A: The Potency was 230 nM (active).

Q: Which Potency does the source give for `COc1cccc2c1C(=O)c1c(O)c3c(c(O)c1C2=O)C[C@@](O)(C(C)=O)C[C@@H]3O[C@H]1C[C@H](N)[C@H](O)[C@H](C)O1` here?
A: Its Potency is 458 nM (active).

Q: For `O=C(/C=C/C#Cc1cccc(NS(=O)(=O)c2ccccc2)c1)NO`, which Potency is on record?
A: The Potency was 1450 nM (active).

Q: For `CC(C)c1c(-c2ccccc2)nc2c(C#N)c[nH]n2c1=O`, which Potency is on record?
A: Its Potency is “inactive”.

Q: With `CCOC(=O)C1=C(C)NC2=C(C(=O)CC(C)(C)C2)C1c1ccc(-c2ccccc2)cc1` (stereo unspecified) as the compound, how does the Potency read?
A: The Potency was “inactive”.

Q: For `COc1ccc(-c2ccc3ncc4c(c3c2)n(-c2ccc(N3CCNCC3)c(C(F)(F)F)c2)c(=O)n4C)cn1`, which Potency is on record?
A: Its Potency is 258 nM (active).

Q: Which Potency does the source give for `CO[C@H]1/C=C\C=C(\C)C(=O)NC2=CC(=O)C(NCCN(C)C)=C(C[C@@H](C)C[C@H](OC)[C@H](O)[C@@H](C)/C=C(/C)[C@@H]1OC(N)=O)C2=O` here?
A: The Potency was “inactive”.

Q: For `CC(C)C[C@H](NC(=O)[C@H](Cc1ccccc1)NC(=O)c1cnccn1)B(O)O`, which Potency is on record?
A: Its Potency is 25.7 nM (active).

Q: For `C1=C/COCc2cc(ccc2OCCN2CCCC2)Nc2nccc(n2)-c2cccc(c2)COC/1`, which Potency is on record?
A: Its Potency is 1290 nM (active).

Q: With `CC(C)c1cnn2c(NCc3ccccc3)cc(N[C@@H](CO)[C@H](O)CO)nc12` as the compound, how does the Potency read?
A: Its Potency is 914 nM (active).

Q: With `Cc1ccc([N+](=O)[O-])cc1S(=O)(=O)N(C)/N=C/c1cnc2ccc(Br)cn12` as the compound, how does the Potency read?
A: The Potency was 162 nM (active).

Q: Which Potency does the source give for `Nc1ccccc1NC(=O)c1ccc(CNc2nccc(-c3cccnc3)n2)cc1` here?
A: Its Potency is 3240 nM (active).
